# Source: PubChem BioAssay (NCI)
# Compounds without any hit were thinned out: in the full panel of roughly 83,000, 20% have a hit.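 Interpretation: 100, growth as untreated; towards 0, rising growth inhibition; 0, no net growth; 0 to -100, cell death. Compounds scoring below 10 were considered active.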 Unmarked numbers belong to inactive results. The source made the active and inactive calls.
# Columns and labels:
# Experiment in all cases: NCI-60 one-dose screen, 48 h (100 = growth as untreated, 0 = no growth, -100 = all killed)
# Settings in all cases: 10 µM unless noted
# DU-145 prostate = system: DU-145 prostate
# K-562 leukemia = system: K-562 leukemia
# MALME-3M melanoma = system: MALME-3M melanoma
# MDA-MB-231 breast = system: MDA-MB-231 breast
# RXF 393 renal = system: RXF 393 renal
# SF-268 CNS = system: SF-268 CNS
# SF-295 CNS = system: SF-295 CNS
# SF-539 CNS = system: SF-539 CNS
# UACC-257 melanoma = system: UACC-257 melanoma
# M14 melanoma = system: M14 melanoma
# HCT-15 colon = system: HCT-15 colon
# HT29 colon = system: HT29 colon
# SNB-75 CNS = system: SNB-75 CNS
# SNB-19 CNS = system: SNB-19 CNS
# U251 CNS = system: U251 CNS
# PC-3 prostate = system: PC-3 prostate
# SK-MEL-5 melanoma = system: SK-MEL-5 melanoma
# UACC-62 melanoma = system: UACC-62 melanoma
# LOX IMVI melanoma = system: LOX IMVI melanoma
# SK-MEL-28 melanoma = system: SK-MEL-28 melanoma
SMILES,growth (DU-145 prostate),growth (K-562 leukemia),growth (MALME-3M melanoma),growth (MDA-MB-231 breast),growth (RXF 393 renal),growth (SF-268 CNS),growth (SF-295 CNS),growth (SF-539 CNS),growth (UACC-257 melanoma),growth (M14 melanoma),growth (HCT-15 colon),growth (HT29 colon),growth (SNB-75 CNS),growth (SNB-19 CNS),growth (U251 CNS),growth (PC-3 prostate),growth (SK-MEL-5 melanoma),growth (UACC-62 melanoma),growth (LOX IMVI melanoma),growth (SK-MEL-28 melanoma)
Nc1ncc(-c2ccc3ncnc(N4CCc5cc(F)c(Cl)cc54)c3c2)cn1,33.4%,61.4%,53.6%,30%,1.88% (active),39.8%,56.2%,48.5%,67.6%,61.1%,44.2%,41.8%,-6.4% (active),59.6%,54.8%,28.3%,59.9%,23.8%,37.6%,65.1%
NS(=O)(=O)Oc1cccc(-c2nc3sccn3c2-c2ccccc2)c1,89.9%,16.7%,41.3%,60.3%,50%,70.1%,28.8%,31.9%,74.4%,20.4%,29%,27%,-9.42% (active),51.1%,36.3%,72.4%,32.3%,36.3%,49.5%,60.4%
COc1cc(/C=C2\CN(S(=O)(=O)c3ccc(C)cc3)C/C(=C\c3cc(CN4CCCC4)c(O)c(OC)c3)C2=O)cc(CN2CCCC2)c1O,-12.5% (active),1.26% (active),-81.5% (active),-20.3% (active),-87.8% (active),1.82% (active),-40.3% (active),-55.6% (active),57.7%,-66.4% (active),-2.28% (active),-60.7% (active),34.3%,15.6%,-74.5% (active),-20.2% (active),-17.5% (active),34.3%,-92.5% (active),10.3%
Nc1nc(Nc2ccc([N+](=O)[O-])cc2O)nc(C(Cl)(Cl)Cl)n1,97.3%,28.7%,84.9%,86.9%,76.1%,64.4%,93.2%,58%,85.7%,74.6%,53.3%,106%,62.6%,80.2%,73.3%,91.6%,72.7%,41.1%,44.8%,60%
C#CCOC(=O)C(N)CSSCC(N)C(=O)O (stereo not given),119%,108%,95.6%,105%,114%,100%,103%,90.8%,104%,100%,108%,102%,76.1%,103%,105%,91.6%,105%,98%,98.7%,96.4%
Cn1cc(-c2nc(-c3c[nH]c4ccncc34)cs2)c2cc(F)ccc21,-98.1% (active),-53.6% (active),-88.9% (active),-90.7% (active),-94.7% (active),-80.1% (active),-85.9% (active),-97.1% (active),-73.1% (active),-87.3% (active),-81.8% (active),-80.4% (active),-95% (active),-80.3% (active),-89.1% (active),-73.1% (active),-97.9% (active),-85.7% (active),-94.5% (active),-95.1% (active)
N#Cc1c(-c2ccc(Cl)cc2)nc(NN=Cc2cccc(Cl)c2)nc1N1CCOCC1,76%,35.1%,131%,90.6%,61.4%,90.3%,102%,79.1%,100%,84.6%,35.4%,40.4%,80.1%,104%,78.9%,73.5%,92.5%,98.1%,85.5%,106%
C#CCOc1cccc(Nc2c(Cl)c(CCl)nc3ccc(Oc4ccccc4)cc23)c1,43.8%,15%,68.4%,33.2%,78.6%,18.8%,88.7%,80.7%,90%,47.7%,12.3%,7.96% (active),75.5%,62.5%,24.9%,78%,30.4%,39.9%,-34.1% (active),65.4%
